Assay results from the supplement of paper PMC6555819.

Key:
Experiment in all cases: PBM binding z-score (relative to random genomic background probes); higher = stronger binding; sequences stand for … in GC…GCGATTGACAGCGTAGAATGAAGG
[1] = tested on: RARb homodimer (NR concentration 270 nM)
Outline: (§1)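 Each nuclear receptor dimer, without ligand, was incubated for 1 h on custom Agilent 4×180K protein-binding microarrays. Binding was detected with antibodies against each partner (one per run), and scanned fluorescence was regression-normalized. The binding z-scores are referenced to random human genomic background probes.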

[2] = tested on: RARg:RXRa (NR concentration 270 nM, RXRa partner concentration 90 nM)
Outline: as §1

[3] = tested on: RARg homodimer (NR concentration 270 nM)
Outline: as §1

[4] = tested on: RXRa DBDmut IVT, anti-RXR (DBD mutation: RXRa K156A/R161A, NR concentration 90 nM)
Outline: as §1

[5] = tested on: RXRa homodimer (NR concentration 180 nM)
Outline: as §1

[6] = tested on: THRa:RXRa (NR concentration 90 nM, RXRa partner concentration 90 nM)
Outline: as §1

[7] = tested on: THRa homodimer (NR concentration 90 nM)
Outline: as §1

[8] = tested on: VDR homodimer (NR concentration 270 nM)
Outline: as §1

Row | Sequence | PBM binding z-score [1] | PBM binding z-score [2] | PBM binding z-score [3] | PBM binding z-score [4] | PBM binding z-score [5] | PBM binding z-score [6] | PBM binding z-score [7] | PBM binding z-score [8]
1 | TCTAGGAGGCCAGAGGGTCACTCAAGAGGTACGG | 3.01 | 3.09 | 2.32 | 0.451 | 2.66 | 1.7 | 0.0241 | 0.313
2 | CCAGACCGGTGAGAAGGTAACTCAGCCTCGATTA | 0.199 | 0.0096 | 0.0397 | -0.539 | -0.308 | -0.0126 | -0.0326 | 0.281
3 | GCGACTGGGGCATCAGCAGGTTATCATAACTTAA | 0.979 | 0.933 | 0.586 | -0.0902 | 0.555 | 1.05 | -0.305 | -0.259
4 | ATCTCTAGGTAAGACTCAGTGCAGTGAAGAACGC | 0.192 | 0.0414 | 0.117 | -0.00244 | 0.00631 | 0.285 | 0.26 | 0.24
5 | TATACAGGGTCAAGGGCCAGAGTACGAATGTCGA | 3.62 | 5.65 | 5.33 | 2.14 | 6.23 | 3.68 | 1.08 | 2.13
6 | GCTCGGAGGACCAGGTCAGAGCTTTGTCCGTAGA | 1.34 | 0.802 | 0.461 | -0.305 | 0.617 | 1.73 | 0.402 | -0.425
7 | TCTTGTAGATCAATAGAGGTTAAGAACGTGCGCT | 1.05 | 0.792 | 0.716 | 0.923 | 1.54 | 2.33 | -0.182 | 0.37
8 | GCAGACAGGTGAAACTCAGGTAACTCAGGGTGGC | 0.42 | 1.03 | 0.566 | -0.185 | 0.901 | 2.7 | 0.521 | -0.73
9 | CCTCGGAGGACAGAAGGTGAGAGCTGTCCGCTTT | 1.05 | 0.543 | 0.503 | -0.26 | -0.253 | 0.747 | -0.514 | -0.603
10 | CCTACTGCGCCATCAGGTCATTGATATCAACGTT | 2.85 | 1.59 | 1.53 | 1.5 | 1.3 | 3.49 | 3.56 | 2.17
11 | CGTCCAAGGTCAGAGAGGTCAGGGAATGCCGAGT | 5.34 | 6.59 | 7.38 | 3.45 | 6.19 | 4.47 | 3.11 | 4.88
12 | CCTCGGAGGACAGAAGGTCAGACCTGTCCGCTTT | 3.7 | 3.17 | 3.3 | 0.392 | 2.08 | 2.39 | -0.0906 | 0.229
13 | TTACAAAGGTGAAGGTCGTTGATCCCTCTGTAGA | 2.91 | 3.09 | 2.66 | 0.165 | 3.13 | 2.1 | 0.228 | 1.08
14 | AGAATGAGGTTATTAAGATCAGGAAATTGCGGTC | 0.491 | 1.3 | 0.9 | 1.99 | 1.75 | 2.06 | 0.497 | 1.18
15 | ACTAGTTGGTCAGCTGAGGTCTCACACAATTCGG | 1.08 | 0.511 | 0.774 | 0.296 | 0.296 | 2.7 | 0.829 | -0.0195
16 | ATCGACAGGTCGACGAGGTGAGTATACACCGTTT | 0.949 | 1.55 | 1.78 | 0.12 | 1.58 | 2.58 | 0.428 | 0.49
17 | CCGACTGGAGCAAAGGTTACCATACTCAGTACGA | 2.17 | 1.89 | 1.29 | 0.545 | 2.57 | 1.39 | 0.122 | 0.17
18 | CCTCGGATGACAGAAGGTCAGAGCTGTCCGCTTT | 2.83 | 2.49 | 2.16 | 0.111 | 2 | 1.95 | -0.359 | 0.287
19 | GGTTGTAGATCAAGGTTAAGAAAGACTAAGCTAA | 0.97 | 0.695 | 0.809 | 0.0764 | 0.901 | 1.53 | 0.54 | 0.584

Row | Sequence | PBM binding z-score [1] | PBM binding z-score [2] | PBM binding z-score [3] | PBM binding z-score [4] | PBM binding z-score [5] | PBM binding z-score [6] | PBM binding z-score [7] | PBM binding z-score [8]
20 | TCTCGGGGGACACGAAAGGTCAGAGCTCGACATC | 4.59 | 6.13 | 6.61 | 2.14 | 4.9 | 4.19 | 2.07 | 1.57
21 | CAAACTAGGTAACGAAAGGTCAAAGTCGAATGAC | 4.76 | 5.68 | 5.08 | 1.05 | 6.35 | 4 | 1.16 | 2.25
22 | GCTGCTAGGTCAACCGATGGTCAGCTAAAGCTCG | 3.51 | 5.42 | 5.15 | 1.31 | 3.11 | 2.71 | 0.689 | -0.333
23 | TCTCGGAGGACACGAAAGGTCATAGCTCGACATC | 4.89 | 5.58 | 5.34 | 1.71 | 5.3 | 4.24 | 2.12 | 2.67
24 | TAGCCTAGGTCAGTGGGCCAGTATAGTACGCATC | 2.1 | 2.45 | 3.58 | -0.571 | 1.03 | 1.29 | -0.197 | -0.446
25 | ACTAGCAGACCAAGTTTGGGTCACTCAAACAAAG | 1.57 | 0.911 | 0.702 | -0.0274 | 0.79 | 1.98 | 0.78 | 0.00842
26 | CTCGAAAGGACGTGCTCAGGTGAGTATACCAAAC | 0.589 | 0.291 | 0.547 | 0.19 | -0.118 | 1.17 | 0.542 | -0.391
27 | CTTACTGGGCCACGAAAGGTCATTGATTCAGTGA | 4.85 | 5.14 | 4.77 | 1.19 | 5.84 | 4.12 | 1.15 | 1.78
28 | CAAACTAGGTCAAAGAGGTCAAAGTCCGTGCGTA | 5.27 | 6.66 | 6.81 | 3.24 | 7.15 | 4.4 | 2.33 | 6.65
29 | TTACCAAGTTGAAAGGTCGTTGATGCACGCCTTG | 2.1 | 2.9 | 1.34 | 1.31 | 4.21 | 1.92 | -0.189 | 1.58
30 | TCATATGGGTAAATGCTAGGTGAAAGTCCGATCT | 0.561 | 0.294 | -0.0205 | 0.923 | 0.517 | 1.38 | 0.395 | -0.156
31 | ACAGTCAGGTGAGTGAAGGTAACTCAGCTGGACG | -0.0774 | 0.2 | 0.617 | -0.471 | 0.122 | 1.63 | -0.205 | -0.58
32 | CGTCCAAGGTCAAGGTCGGTGAAAGAGACTCGAA | 4.27 | 6.3 | 6.78 | 3.67 | 5.99 | 4.11 | 2.88 | 2.44
33 | AGAACGAAGGCAATGAGTTGATAGCACGGGTGGC | -1.03 | -0.228 | -0.122 | -0.299 | -0.105 | -0.732 | -1.11 | -0.223
34 | GGGACGAGGGCATTCGAGTTGATAGCATGGCGAT | 1.01 | 1.19 | 1.58 | 2.93 | 0.775 | 3.52 | -0.0645 | 3.06
35 | CGTCCAAGGACAAAGGTCAGTGAAGAGATGACGG | 4.61 | 5.3 | 4.95 | 1.31 | 4.03 | 4 | 1.15 | 0.88
36 | TCATATAGGTAATACAGGTGAAAGTAGGCATCTA | 0.649 | 0.714 | 0.742 | 1.81 | 1.2 | 1.05 | 0.429 | 0.305
37 | GTACCAAGGTGAATACGTCGTTGATGAGTAGGCG | 0.139 | 0.764 | 0.692 | -0.417 | 0.56 | 1.19 | 0.199 | -0.342
38 | CCGACTGGGGCAAGGTGACCATAACGCACAGCCA | 1.11 | 0.469 | 0.934 | -0.745 | 0.419 | 0.718 | 0.18 | -0.459

Row | Sequence | PBM binding z-score [1] | PBM binding z-score [2] | PBM binding z-score [3] | PBM binding z-score [4] | PBM binding z-score [5] | PBM binding z-score [6] | PBM binding z-score [7] | PBM binding z-score [8]
39 | CAAACTAGGTCACCGGAAGGTCAAGGTCCGCATG | 5.77 | 8.53 | 7.66 | 2.03 | 6.64 | 4.3 | 3.53 | 3.16
40 | ACTATTAGTTGAGGCGAGGGCAACCGATAGGTTG | 1.3 | 0.575 | 0.748 | 0.263 | 0.386 | 2.43 | 0.721 | 0.813
41 | TCTAGCAGGCCAGACGGTCACTCAAGAGGTACGG | 1.12 | 0.224 | 0.8 | -0.226 | 0.291 | -0.447 | -0.799 | -1.01
42 | GCTAGCAGGCCATTTGGGTAACTCAATGACGGGC | -0.555 | -0.388 | -0.283 | -0.499 | -0.0687 | -0.0773 | -0.78 | -0.461
43 | GCTGCTAGGTCAACTGATAGTCAGCTAAAGCTCG | 3.15 | 4.31 | 5.07 | 1.68 | 2.75 | 2.74 | 0.622 | 0.0089
44 | AGTAGTTGGTCAGCTGAGGTCACACACAATTCGG | 4.45 | 4.21 | 4.62 | 1.36 | 4.2 | 4.88 | 5 | 3.98
45 | TAGCCTAGGTCATGGGCCAGCATACCACGCGAAC | 2.95 | 4.29 | 4.36 | -0.00159 | 3.28 | 3.04 | 0.897 | 0.227
46 | CAAACTAGGTCACTGGAAGGTCAAAGTCCGCATG | 5.21 | 7.66 | 6.65 | 1.96 | 5.54 | 4.3 | 2.43 | 3.86
47 | CATACAGGGTCAGCTAGACCAGAGTAGGGACGGC | 2.81 | 4.53 | 4.93 | 1.59 | 4.3 | 2.83 | 0.733 | 0.573
48 | CCTACTGGGCCAAGGTCAGTGATCAGTCAAAGCA | 2.89 | 2.37 | 2.48 | -0.721 | 1.4 | 2.31 | 1.15 | 0.568
49 | AGTCAAAGTTCAGGAGGAGGTAACGTAAAGCACG | 3.59 | 5.4 | 4.92 | 3.04 | 3.26 | 2.88 | 0.548 | 2.16
50 | CCTATTAGTTGGCCATAAGGGCAACCGAAGCTCG | 1.46 | 0.564 | 0.624 | 0.223 | 0.155 | 1.3 | 0.895 | 0.172
51 | GCGAGTTGGTCAGTAAAAGGTCACACACCGGTCG | 5.05 | 5.52 | 4.95 | 1.34 | 5.54 | 3.47 | 1.74 | 2.27
52 | TCGAGTAGGTTAGTCGGGGCATTCAACCAACATA | 0.661 | 0.183 | 0.0739 | 0.482 | 0.119 | 1.28 | 0.217 | 0.466
53 | GCTAGCGGGCCATTTGGGTCACTCAATGACGGGC | 1.54 | 0.986 | 1.19 | -0.841 | 0.742 | 1.94 | 0.129 | 0.0296
54 | CGTACAAGGTCAGAGAGGTCAGTGAATGCCGAGT | 5.31 | 6.28 | 7.24 | 3.52 | 5.95 | 4.23 | 2.64 | 6
55 | GCTAGCAGTCCATTTGGGTCACTCAATGACGGGC | 1.54 | 0.428 | 0.586 | 0.506 | 0.617 | 1.82 | 0.507 | 0.912
56 | TCGAGTAGGTTAAGGGCATTCAGAATGGCGTCGA | 1.47 | 1.08 | 1.23 | 0.693 | 1.18 | 2.16 | 0.794 | 1.14
57 | GCTATTAGTTGAAAGGGCAGCCGAATGATTCTCG | 1.51 | 0.552 | 0.863 | 0.695 | 0.636 | -0.12 | -0.775 | -0.507
